From PubChem BioAssay come the findings set out here.

The nature of assay [1]: Wnt pathway potentiators raising nuclear beta-catenin – imaging, WNT3A-conditioned medium, mouse C2C12, NPC library, primary screen (AID 1117326; in the data active = nuclear beta-catenin stimulation mostly above about 4.2%, no sharp cut-off; inactive = mostly below about 10%). Conditions: stronger effect = higher value.
The nature of assay [2]: growth inhibition of GSK3B-pretreated HCT116 cells – cell-based, CellTiter-Glo, 0.2 to 20 µM (AID 1117336;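 active = compounds lowering colon cancer cell viability after pretreatment blocking the GSK3B kinase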). Conditions: HCT116 viability after GSK3B inhibitor, at 20 µM, stronger effect = higher value. On the technique in general: In ATP-based viability assays light output follows the ATP content of the culture.
The nature of assay [3]: HCT116 colon cancer cell growth inhibition, primary screen, CellTiter-Glo luminescence, NPC library (AID 1117342;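 active = compounds that lower survival of HCT116 colon cancer cells in the luminescence readout, no numeric limit stated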). As to conditions: at 20 µM (top of the series).
The nature of assay [4]: reduced SW480 viability measured with CellTiter-Glo, NPC library, primary (AID 1117343;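 active = compounds that lower viability of the colon cancer cells in the luminescence readout, with no numeric limit stated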). As to conditions: CellTiter-Glo luminescence; at 20 µM (top of the series) unless noted.
The nature of assay [5]: NPC library primary testing for decreased DLD-1 cell viability via CellTiter-Glo (AID 1117346;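 active = compounds that lower survival of DLD-1 colon cancer cells in the luminescence readout, no cutoff given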). As to conditions: DLD-1 viability, CellTiter-Glo luminescence; at 20 µM (top of the series).
The nature of assay [6]: compounds altering viability of human ES cells (AID 493140).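 Note: cells exposed to compounds for four days before counting.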 Conditions: human embryonic stem cell survival screen; stronger effect = higher value.
Assay [7] in a line: stimulators of insulin release from INS-1E, primary screen, cell-based, 5 mM glucose, NPC library (AID 1117329;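 active = compound raises insulin release from rat beta cells at 5 mM glucose, no numeric limit stated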). Conditions: rat INS-1E insulin secretion, at 10 µM, stronger effect = higher value.
Assay [8] in a line: inhibition of endothelial tube formation, primary screen, imaging, VEGF stimulated, CD31 staining, tube area, NPC library (AID 1117340;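 active = compound that reduces growth-factor-driven endothelial tube area in a mixed cell culture, no cutoff stated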). As to conditions: VEGF-stimulated ADSC/ECFC co-culture, at 10 µM, stronger effect = higher value.
Assay [9] in a line: GLP1 release stimulators, primary, NCI-H716, NPC library (AID 1117341;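 active = compound raises GLP1 secretion from the human gut endocrine cells, with no numeric limit stated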). Conditions: NCI-H716 cells, at 10 µM, stronger effect = higher value.
For assay [10], the target named is 6-phosphogluconate dehydrogenase, decarboxylating (Homo sapiens) (UniProt P52209). In words: inhibition of human phosphogluconate dehydrogenase – biochemical, recombinant enzyme, NADPH absorbance, primary screen (AID 1159550;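 active = at least 20% inhibition of 6-phosphogluconate dehydrogenase activity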). Conditions: recombinant 6PGD, NADPH absorbance 341 nm; at 10 µM; stronger effect = higher value.
A short description of assay [11]: modulation of C. elegans fzo-1 (AID 1259413).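 Note: fzo-1 mutant C. elegans worms in liquid wells.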 Conditions: C. elegans fzo-1 modulator screen, mean read-out; stronger effect = higher value.
Assay [12] can be described thus: EMT-state selective cytotoxicity in co-culture – imaging, PC-3E GFP, TEM4-18 mCherry, primary screen (AID 1345086;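 active = compounds killing one labelled cell type while sparing the other, by normalised counts and ratio limits, not self-fluorescent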;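 for all read-outs here: cells exposed to compound for 72 h before imaging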;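 for red/green cell ratio (normalised): normalised mesenchymal count divided by normalised epithelial count so high means epithelial killing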). As to conditions: PC-3E GFP / TEM4-18 mCherry co-culture, imaging cell counts, at 1 µM; for red/green cell ratio (normalised): actives lie on both sides, counts scaled to control wells, 1 = unselective.
The nature of assay [13]: viability loss with induced miR-34 in A549 – imaging, A549 dox-inducible miR-34, nuclei and caspase counts, primary screen (AID 1347080;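 active = compounds whose cell count with miR-34 switched on is under 0.7 times the count with it off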). Conditions: A549 miR-34 inducible, Hoechst nuclei count, 48 h.
The target of assay [14] is NAD(+) hydrolase SARM1 (Homo sapiens) (UniProt Q6SZW1). In words: blocking NAD cleavage by SARM1 SAM-TIR – cell lysate, NAD-Glo luminescence (AID 1508614;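 active = compound whose remaining NAD level is above about 45 nM, limit read from the data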;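 note: higher remaining NAD means stronger inhibition of SARM1 NADase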). As to conditions: SAM-TIR HEK293T lysate NADase, at 1 µM, stronger effect = higher value.
The target of assay [15] is Mitogen-activated protein kinase 7 (Homo sapiens) (UniProt Q13164). In words: Gal4-ERK5 driven luciferase induction – cell-based, HTS, primary screen (AID 1508626;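 active = luciferase signal above three times the same-plate solvent-only control wells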;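 note: luciferase driven by Gal4-ERK5 fusion binding five Gal4 sites before minimal TATA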). As to conditions: HeLa Gal4-ERK5 transactivation, 18 h, at 5 µM, stronger effect = higher value.
Assay [16] is described as follows: galactose survival enhancers in mitochondrial complex I cybrids – cell-based, galactose medium, ATP luminescence, primary screen (AID 1645843;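 active = z-score of at least 1.8 in each of two replicates, scored against plate mean and spread of sample wells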;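 note: positive z means more ATP and so rescue of galactose-driven cybrid death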). As to conditions: complex I mutant cybrid cells, 72 h, stronger effect = higher value.
Assay [17] in a line: MELAS cybrid and Rieske KO viability enhancers – cell-based, MELAS cybrids, Rieske KO mouse fibroblasts, CellTiter-Glo, primary screen (AID 1508586;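 active = mean z-score across replicates of 1.96 or higher in either the MELAS or the Rieske mutant cell line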;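 note: z relative to plate mean and SD of compound and empty wells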). Conditions: low glucose.
Assay [18] is described as follows: P. berghei load reduction in hepatocytes – cell-based, HepG2, luciferase luminescence, HepG2 viability, primary screen (AID 624349; in the data active = parasite load remaining mostly below about 12%, no sharp cut-off; inactive = mostly above about 10%;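 note: 100% = mean of DMSO negative control wells on the same plate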). Conditions: P. berghei liver stage in HepG2, luciferase luminescence, concentration not given here; parasite load remaining: stronger effect = lower value; viability: measured here: HepG2 viability without parasites.
The mark [19] stands for this setting: measured here: epithelial PC-3E GFP cell survival.
Where [20] appears, read: measured here: mesenchymal TEM4-18 mCherry cell survival.
[21] abbreviates: stronger effect = lower value, cell number ratio, induced over uninduced.
[22] abbreviates: measured here: relative caspase fold change +Dox/-Dox.
The mark [23] stands for this setting: measured here: total cells with miR-34 induction, stronger effect = lower value.
Setting [24] is: measured here: total cells without miR-34 induction.
Setting [25] is: MELAS cybrid survival, CellTiter-Glo 48 h, stronger effect = higher value.
Setting [26] is: Rieske KO mouse fibroblast survival, CellTiter-Glo 72 h.

“And” between values parts separate entries of the source, which are not always exact repeats. Identical values can stand only once. The source made the active and inactive calls. Unless noted, the rule behind the calls is not given here.

Chain of 6-phosphogluconate dehydrogenase, decarboxylating (Homo sapiens) (P52209 whole entry, looked up): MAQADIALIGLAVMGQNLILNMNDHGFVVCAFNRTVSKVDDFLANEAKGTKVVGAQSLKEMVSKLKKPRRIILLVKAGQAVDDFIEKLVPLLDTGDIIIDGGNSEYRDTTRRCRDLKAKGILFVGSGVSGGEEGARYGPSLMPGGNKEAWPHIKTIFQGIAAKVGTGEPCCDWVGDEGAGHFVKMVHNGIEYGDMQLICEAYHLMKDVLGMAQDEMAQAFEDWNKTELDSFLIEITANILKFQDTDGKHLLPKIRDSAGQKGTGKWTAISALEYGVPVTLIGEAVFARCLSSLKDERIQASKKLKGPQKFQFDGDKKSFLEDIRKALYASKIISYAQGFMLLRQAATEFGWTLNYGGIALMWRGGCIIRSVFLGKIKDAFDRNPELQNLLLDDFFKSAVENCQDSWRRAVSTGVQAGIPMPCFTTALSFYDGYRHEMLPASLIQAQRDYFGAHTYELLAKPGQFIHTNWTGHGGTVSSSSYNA
Chain of NAD(+) hydrolase SARM1 (Homo sapiens) (Q6SZW1 whole entry, looked up, the tested form may be a part): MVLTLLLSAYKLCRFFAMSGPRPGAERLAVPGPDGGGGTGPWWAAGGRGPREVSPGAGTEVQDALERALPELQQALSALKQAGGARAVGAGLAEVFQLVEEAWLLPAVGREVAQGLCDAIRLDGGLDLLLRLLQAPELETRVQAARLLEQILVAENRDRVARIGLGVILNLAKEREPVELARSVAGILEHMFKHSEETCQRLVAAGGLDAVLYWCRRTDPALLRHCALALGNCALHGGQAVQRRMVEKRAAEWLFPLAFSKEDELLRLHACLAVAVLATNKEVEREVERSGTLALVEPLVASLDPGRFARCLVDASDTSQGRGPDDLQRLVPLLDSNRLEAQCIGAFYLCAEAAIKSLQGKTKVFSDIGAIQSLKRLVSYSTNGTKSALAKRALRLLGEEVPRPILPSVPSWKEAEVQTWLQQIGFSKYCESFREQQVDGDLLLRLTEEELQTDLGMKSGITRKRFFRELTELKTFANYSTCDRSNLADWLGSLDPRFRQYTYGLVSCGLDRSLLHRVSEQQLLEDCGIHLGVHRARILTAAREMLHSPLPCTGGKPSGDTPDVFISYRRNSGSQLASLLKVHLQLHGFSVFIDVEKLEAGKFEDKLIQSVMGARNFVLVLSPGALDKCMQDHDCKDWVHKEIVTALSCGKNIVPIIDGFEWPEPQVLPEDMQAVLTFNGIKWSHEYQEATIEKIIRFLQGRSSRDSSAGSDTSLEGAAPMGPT
Chain of Mitogen-activated protein kinase 7 (Homo sapiens) (Q13164 whole entry, looked up, the tested form may be a part): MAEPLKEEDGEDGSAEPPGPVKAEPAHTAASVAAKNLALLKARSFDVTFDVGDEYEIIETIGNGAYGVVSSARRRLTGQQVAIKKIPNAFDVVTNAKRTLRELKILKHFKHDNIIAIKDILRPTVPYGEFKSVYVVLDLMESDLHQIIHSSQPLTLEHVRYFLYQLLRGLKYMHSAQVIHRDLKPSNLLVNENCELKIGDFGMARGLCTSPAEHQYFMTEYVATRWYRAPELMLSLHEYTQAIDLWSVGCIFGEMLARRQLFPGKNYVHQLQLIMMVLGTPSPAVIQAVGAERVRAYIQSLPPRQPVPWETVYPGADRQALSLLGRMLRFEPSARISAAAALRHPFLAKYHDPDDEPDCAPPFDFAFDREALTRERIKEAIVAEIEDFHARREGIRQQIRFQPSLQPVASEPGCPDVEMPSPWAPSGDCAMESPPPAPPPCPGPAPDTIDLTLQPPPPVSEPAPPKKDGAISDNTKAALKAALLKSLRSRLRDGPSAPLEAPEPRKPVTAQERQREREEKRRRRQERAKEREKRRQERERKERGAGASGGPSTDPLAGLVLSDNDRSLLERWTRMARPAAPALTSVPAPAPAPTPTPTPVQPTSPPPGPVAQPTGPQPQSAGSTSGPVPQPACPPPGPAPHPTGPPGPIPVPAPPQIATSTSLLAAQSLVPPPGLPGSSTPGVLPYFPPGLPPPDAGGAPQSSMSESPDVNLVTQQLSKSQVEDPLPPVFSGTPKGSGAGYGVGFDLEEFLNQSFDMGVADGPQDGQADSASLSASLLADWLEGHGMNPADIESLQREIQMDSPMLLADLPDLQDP

For `CC(C)CCCC(C)NCCC(C)C` (configuration not stated), the nuclear beta-catenin stimulation in assay [1] (at 10 µM) is -1.6% (inactive); in assay [1] (stimulation, at 2 µM) it was 2.7%. In assay [2], the viability decrease was -5.2% (inactive). In [3], the inhibition of viability is -0.4% (inactive). For the same molecule, the viability decrease (inhibition) in assay [4] was -8.8% (inactive); in [5] it was 1.8% (inactive).

In the case of `CN/C(=C\[N+](=O)[O-])NCCSCc1ccc(CN(C)C)o1`, the survival in assay [6] was 19.6 (inactive). For the same molecule, the insulin secretion stimulation in [7] is -1% (inactive). In addition, in assay [2], the viability decrease was -7.5% (inactive). The tube area decrease in [8] is 7% (inactive). In assay [9], the GLP1 secretion stimulation is -1.4% (inactive). Besides, in assay [3], the inhibition of viability is 2.23% (inactive). Moreover, the viability decrease (inhibition) was -25.8% (inactive) in [4] and -22.7% (inactive) in assay [5]. The inhibition (in general, the change of the read-out against control, counted positive when it falls) in assay [10] was -3.38% (inactive). In addition, the mean signal in assay [11] is 267 (inactive). Further, the red/green cell ratio (normalised) in assay [12] is 1.01 (inactive). Besides, the normalised cell number worked out at 1.03 in [12] (setting [19]) and 1.04 in assay [12] (setting [20]). Moreover, the fold change in assay [13] (setting [21]) was 0.934 (inactive) and 0.989 (inactive) and 0.926 (inactive); in assay [13] (setting [22]) it was 0.757 and 2.23 and 4.08. Besides, the cell count was 10600 and 10300 and 12000 in [13] (setting [23]); 11300 and 10400 and 13000 in assay [13] (setting [24]). The remaining NAD in assay [14] was 10 nM (inactive). Further, the luciferase signal in [15] was 28 AU (inactive). The z-score in [16] was 0.37 (inactive) and -0.285 (inactive).

For the molecule `COc1ccc2cc([C@H](C)C(=O)O)ccc2c1`, the survival in [6] was 2.08 (inactive). The insulin secretion stimulation in assay [7] is -0.7% (inactive). Also, the viability decrease in assay [2] was -21% (inactive). Moreover, the tube area decrease in assay [8] was 16.3% (inactive). Moreover, the GLP1 secretion stimulation in assay [9] was -1.7% (inactive). Further, the inhibition of viability in [3] is -1.1% (inactive). The viability decrease (inhibition) was 30.2% (inactive) in assay [4] and -14.8% (inactive) in [5]. In assay [10], the inhibition was -2.26% (inactive). The mean signal in assay [11] was 264 (inactive). For the same molecule, the red/green cell ratio (normalised) in assay [12] was 1.07 (inactive). Besides, the normalised cell number is 1.19 in assay [12] (setting [19]) and 1.27 in assay [12] (setting [20]). Moreover, the z-score in assay [17] (setting [25]) is 0.168 (inactive); in [17] (setting [26]), -0.681; in [16], 0.36 (inactive) and 0.18 (inactive) and 0.675 (inactive). Further, the remaining NAD in assay [14] is 10 nM (inactive). Besides, the luciferase signal in assay [15] is 36 AU (inactive).

Turning to `Cc1cc(NS(=O)(=O)c2ccc(N)cc2)no1`, the survival in assay [6] is 30.6 (inactive). For the same molecule, the insulin secretion stimulation in assay [7] was -2.1% (inactive). The viability decrease in assay [2] is 1.7% (inactive). For the same molecule, the tube area decrease in assay [8] was 1.9% (inactive). Moreover, in [9], the GLP1 secretion stimulation is 1.9% (inactive). In addition, the inhibition of viability in [3] is -6.5% (inactive). Also, the viability decrease (inhibition) in assay [4] was -7.9% (inactive); in [5], 3.95% (inactive). In addition, the inhibition in assay [10] is 11.1% (inactive). In assay [11], the mean signal was 252 (inactive). Moreover, the red/green cell ratio (normalised) in assay [12] is 1.25 (inactive). Also, the normalised cell number in assay [12] (setting [19]) is 1.05; in assay [12] (setting [20]), 1.32. The z-score in assay [17] (setting [25]) was -0.296 (inactive) and -0.181 (inactive); in [17] (setting [26]), -0.35 and -0.048; in [16], 0.255 (inactive). In assay [14], the remaining NAD was 10 nM (inactive). The luciferase signal in assay [15] is 64 AU (inactive).

As for `COc1ccc2c(c1)C(=O)N(CCc1ccc(S(=O)(=O)NC(=O)NC3CCCCC3)cc1)C(=O)C2(C)C`, the survival in assay [6] is 22.9 (inactive). In addition, the parasite load remaining in assay [18] is 128% (inactive). In addition, the viability (commonly the share of living cells, or the viability signal relative to a control) in assay [18] was determined as 79.4%. Further, the nuclear beta-catenin stimulation in assay [1] (at 10 µM) was 0.7% (inactive); in [1] (stimulation, at 2 µM) it was 10.6%. Also, the viability decrease in assay [2] was 87.4% (active). Moreover, the inhibition of viability in assay [3] is 68% (active). Besides, the viability decrease (inhibition) was 87.1% (active) in assay [4] and 94% (active) in assay [5]. In addition, the fold change was 0.971 (inactive) and 0.893 (inactive) in assay [13] (setting [21]); 0.765 and 0.69 in assay [13] (setting [22]). Further, the cell count in assay [13] (setting [23]) is 9100 and 8180; in assay [13] (setting [24]) it was 9360 and 9160. In addition, the z-score in assay [17] (setting [25]) is -0.157 (inactive) and 0.277 (inactive); in [17] (setting [26]), -0.221 and -0.0621.
